For some of these results: Results with a measured potency or affinity are listed apart.
How the values were obtained:
Set-up in all cases: scale not given: direction of the effect not stated beside the values
[1] = molecular target: Protein translocase subunit SecA (Escherichia coli (strain K12)) (UniProt P10408); assay: Assay to Identify E. coli SecA ATPase Inhibitors; assay type: functional; conditions: 30 µM
[2] = molecular target: T1, Ubiquitin-activating enzyme e1, putative (Leishmania donovani (strain BPK282A1)) (UniProt E9BSI1); assay: Leishmania donovani Ubiquitin Activating Enzyme (LdE1); assay type: functional; conditions: 30 µM
T1 sequence (whole entry): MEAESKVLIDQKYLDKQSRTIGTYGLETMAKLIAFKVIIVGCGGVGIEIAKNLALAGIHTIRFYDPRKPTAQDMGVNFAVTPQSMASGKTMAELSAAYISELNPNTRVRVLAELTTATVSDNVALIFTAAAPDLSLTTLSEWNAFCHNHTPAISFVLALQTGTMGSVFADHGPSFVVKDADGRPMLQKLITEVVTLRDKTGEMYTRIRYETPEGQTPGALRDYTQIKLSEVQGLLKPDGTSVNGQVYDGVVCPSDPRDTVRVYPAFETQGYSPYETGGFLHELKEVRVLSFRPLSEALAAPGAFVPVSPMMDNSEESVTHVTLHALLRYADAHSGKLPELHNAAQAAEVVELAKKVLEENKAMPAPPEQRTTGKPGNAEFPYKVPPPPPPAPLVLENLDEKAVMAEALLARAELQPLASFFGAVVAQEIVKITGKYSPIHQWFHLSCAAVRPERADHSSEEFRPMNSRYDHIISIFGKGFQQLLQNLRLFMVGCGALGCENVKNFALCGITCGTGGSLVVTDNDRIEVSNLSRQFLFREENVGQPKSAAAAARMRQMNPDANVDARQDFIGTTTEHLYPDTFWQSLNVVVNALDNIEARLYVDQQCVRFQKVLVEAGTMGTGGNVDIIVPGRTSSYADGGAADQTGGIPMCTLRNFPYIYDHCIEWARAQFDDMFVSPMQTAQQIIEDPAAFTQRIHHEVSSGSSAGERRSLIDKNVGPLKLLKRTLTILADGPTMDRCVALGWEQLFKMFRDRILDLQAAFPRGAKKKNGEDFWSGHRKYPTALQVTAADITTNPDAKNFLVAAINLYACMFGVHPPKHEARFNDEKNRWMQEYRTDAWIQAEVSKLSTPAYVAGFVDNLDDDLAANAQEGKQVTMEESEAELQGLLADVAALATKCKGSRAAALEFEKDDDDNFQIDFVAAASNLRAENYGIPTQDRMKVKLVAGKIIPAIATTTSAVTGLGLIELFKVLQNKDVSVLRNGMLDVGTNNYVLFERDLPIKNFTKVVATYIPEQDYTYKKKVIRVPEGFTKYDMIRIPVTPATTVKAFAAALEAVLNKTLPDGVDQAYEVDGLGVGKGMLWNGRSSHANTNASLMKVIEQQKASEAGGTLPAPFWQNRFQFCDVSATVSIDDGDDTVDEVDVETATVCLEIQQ

[3] = molecular target: AMP-activated protein kinase, AMPK (Homo sapiens) (UniProt P54646+O43741+P54619+Q9UGJ0+Q9Y478+Q13131+Q9UGI9); assay: AMP-dependent Kinase enzyme assay. An in vitro enzyme assay that detects ADP turnover that is directly proportional to AMPK activity. This uses naive AMPK that is activated during the assay with MK-8722; assay type: functional; conditions: 30 µM
[4] = molecular target: Sialic acid-binding Ig-like lectin 9 (Homo sapiens) (UniProt Q9Y336); assay: Hs-Siglec9 ALPHAscreen SOP 20170721; conditions: 10 µM
Sequence of Sialic acid-binding Ig-like lectin 9 (Homo sapiens) (Q9Y336 whole entry): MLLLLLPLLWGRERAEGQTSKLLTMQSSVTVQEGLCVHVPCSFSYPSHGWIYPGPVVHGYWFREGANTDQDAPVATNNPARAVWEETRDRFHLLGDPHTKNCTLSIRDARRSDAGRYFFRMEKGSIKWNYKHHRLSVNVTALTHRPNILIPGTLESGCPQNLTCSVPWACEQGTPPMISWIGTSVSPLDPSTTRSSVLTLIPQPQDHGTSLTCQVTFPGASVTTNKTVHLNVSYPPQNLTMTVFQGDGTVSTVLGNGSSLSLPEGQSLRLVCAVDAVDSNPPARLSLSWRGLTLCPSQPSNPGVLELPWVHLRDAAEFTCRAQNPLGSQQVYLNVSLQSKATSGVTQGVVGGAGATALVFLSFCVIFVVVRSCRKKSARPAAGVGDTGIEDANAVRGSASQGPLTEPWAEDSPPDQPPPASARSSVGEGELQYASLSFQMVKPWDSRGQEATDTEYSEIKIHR

Trypanosoma cruzi = assay: Trypanosoma cruzi phosphomannomutase and mannose-1-phosphate guanylyltransferase assay; assay type: functional; conditions: 10 µM
[5] = molecular target: T2, Arginase-2, mitochondrial (Homo sapiens) (UniProt P78540); assay: in vitro enzyme assay to detect the production of urea directly proportional to the activity of Arginase II; assay type: functional; conditions: 33.3 µM; further: in the data most compounds retested in dose-response had high values
T2 sequence (whole entry): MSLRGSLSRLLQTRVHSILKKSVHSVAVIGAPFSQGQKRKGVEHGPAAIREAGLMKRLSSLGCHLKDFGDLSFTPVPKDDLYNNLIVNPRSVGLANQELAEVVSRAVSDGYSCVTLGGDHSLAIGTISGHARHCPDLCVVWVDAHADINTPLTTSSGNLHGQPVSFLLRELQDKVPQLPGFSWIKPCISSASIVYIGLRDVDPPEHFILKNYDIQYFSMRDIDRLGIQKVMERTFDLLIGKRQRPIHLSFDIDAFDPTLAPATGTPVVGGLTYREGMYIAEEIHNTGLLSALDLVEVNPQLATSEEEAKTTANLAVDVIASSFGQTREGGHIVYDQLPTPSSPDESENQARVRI

[6] = molecular target: T3, Proteasome subunit beta (Trypanosoma cruzi) (UniProt O96673); assay: Trypanosoma cruzi proteasome chymotrypsin-like activity (TcProtChymo) assay.; further: in the data most compounds retested in dose-response had high values; assay type: functional; conditions: 9.37 µM
T3 sequence (whole entry): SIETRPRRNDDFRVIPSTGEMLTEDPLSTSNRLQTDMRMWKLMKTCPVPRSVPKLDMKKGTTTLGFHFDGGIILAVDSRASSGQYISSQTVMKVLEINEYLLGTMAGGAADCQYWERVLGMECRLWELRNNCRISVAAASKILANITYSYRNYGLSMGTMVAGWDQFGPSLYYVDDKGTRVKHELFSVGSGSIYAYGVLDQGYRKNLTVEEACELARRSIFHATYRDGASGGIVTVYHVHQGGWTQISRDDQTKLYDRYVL

Homo sapiens = species on record: Homo sapiens; assay: To identify inhibition of the IFN signalling (Jak-Stat) pathway via expression of an eGFP reporter gene under the control of an IFN-stimulated response element (ISRE) containing MxA promoter.; assay type: functional; conditions: 30 µM
[7] = molecular target: T4, Tyrosyl-tRNA synthetase, putative (Trypanosoma cruzi (strain CL Brener)) (UniProt Q4DSP6); assay: Trypanosoma cruzi tyrosyl tRNA synthetase (TcYRS) _High Tyrosine SOP; assay type: functional; conditions: 30 µM; further: in the data most compounds retested in dose-response had high values
T4 sequence (whole entry): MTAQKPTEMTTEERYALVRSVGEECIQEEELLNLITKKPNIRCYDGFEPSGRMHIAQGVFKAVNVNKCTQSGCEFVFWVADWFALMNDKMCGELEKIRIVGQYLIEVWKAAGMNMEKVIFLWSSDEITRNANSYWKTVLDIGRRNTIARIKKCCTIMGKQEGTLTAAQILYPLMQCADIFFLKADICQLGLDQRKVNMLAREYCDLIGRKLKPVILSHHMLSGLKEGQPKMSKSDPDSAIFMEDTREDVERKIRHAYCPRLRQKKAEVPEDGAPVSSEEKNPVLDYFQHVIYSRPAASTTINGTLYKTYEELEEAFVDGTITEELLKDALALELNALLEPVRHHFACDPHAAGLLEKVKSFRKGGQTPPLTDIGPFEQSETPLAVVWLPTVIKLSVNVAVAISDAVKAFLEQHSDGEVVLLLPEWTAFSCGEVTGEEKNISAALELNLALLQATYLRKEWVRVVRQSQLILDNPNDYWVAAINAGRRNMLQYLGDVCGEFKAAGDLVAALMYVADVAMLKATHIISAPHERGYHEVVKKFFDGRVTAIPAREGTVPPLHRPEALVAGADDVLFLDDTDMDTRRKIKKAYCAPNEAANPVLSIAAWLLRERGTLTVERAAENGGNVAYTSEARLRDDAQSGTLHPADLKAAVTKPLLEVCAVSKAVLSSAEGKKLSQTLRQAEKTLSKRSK

[8] = molecular target: T4, Tyrosyl-tRNA synthetase, putative (Trypanosoma cruzi (strain CL Brener)); assay: Trypanosoma cruzi tyrosyl tRNA synthetase (TcYRS) SOP; assay type: functional; conditions: 30 µM
[9] = molecular target: Chromo domain-containing protein 1 (Saccharomyces cerevisiae (strain ATCC 204508 / S288c) (Baker's yeast)) (UniProt P32657); assay: ScCHD-1 Enzyme Inhibition Assay; assay type: functional; conditions: 30 µM; further: in the data most compounds retested in dose-response had high values
Sequence of Chromo domain-containing protein 1 (Saccharomyces cerevisiae (strain ATCC 204508 / S288c) (Baker's yeast)) (P32657 whole entry, the tested form may be a part): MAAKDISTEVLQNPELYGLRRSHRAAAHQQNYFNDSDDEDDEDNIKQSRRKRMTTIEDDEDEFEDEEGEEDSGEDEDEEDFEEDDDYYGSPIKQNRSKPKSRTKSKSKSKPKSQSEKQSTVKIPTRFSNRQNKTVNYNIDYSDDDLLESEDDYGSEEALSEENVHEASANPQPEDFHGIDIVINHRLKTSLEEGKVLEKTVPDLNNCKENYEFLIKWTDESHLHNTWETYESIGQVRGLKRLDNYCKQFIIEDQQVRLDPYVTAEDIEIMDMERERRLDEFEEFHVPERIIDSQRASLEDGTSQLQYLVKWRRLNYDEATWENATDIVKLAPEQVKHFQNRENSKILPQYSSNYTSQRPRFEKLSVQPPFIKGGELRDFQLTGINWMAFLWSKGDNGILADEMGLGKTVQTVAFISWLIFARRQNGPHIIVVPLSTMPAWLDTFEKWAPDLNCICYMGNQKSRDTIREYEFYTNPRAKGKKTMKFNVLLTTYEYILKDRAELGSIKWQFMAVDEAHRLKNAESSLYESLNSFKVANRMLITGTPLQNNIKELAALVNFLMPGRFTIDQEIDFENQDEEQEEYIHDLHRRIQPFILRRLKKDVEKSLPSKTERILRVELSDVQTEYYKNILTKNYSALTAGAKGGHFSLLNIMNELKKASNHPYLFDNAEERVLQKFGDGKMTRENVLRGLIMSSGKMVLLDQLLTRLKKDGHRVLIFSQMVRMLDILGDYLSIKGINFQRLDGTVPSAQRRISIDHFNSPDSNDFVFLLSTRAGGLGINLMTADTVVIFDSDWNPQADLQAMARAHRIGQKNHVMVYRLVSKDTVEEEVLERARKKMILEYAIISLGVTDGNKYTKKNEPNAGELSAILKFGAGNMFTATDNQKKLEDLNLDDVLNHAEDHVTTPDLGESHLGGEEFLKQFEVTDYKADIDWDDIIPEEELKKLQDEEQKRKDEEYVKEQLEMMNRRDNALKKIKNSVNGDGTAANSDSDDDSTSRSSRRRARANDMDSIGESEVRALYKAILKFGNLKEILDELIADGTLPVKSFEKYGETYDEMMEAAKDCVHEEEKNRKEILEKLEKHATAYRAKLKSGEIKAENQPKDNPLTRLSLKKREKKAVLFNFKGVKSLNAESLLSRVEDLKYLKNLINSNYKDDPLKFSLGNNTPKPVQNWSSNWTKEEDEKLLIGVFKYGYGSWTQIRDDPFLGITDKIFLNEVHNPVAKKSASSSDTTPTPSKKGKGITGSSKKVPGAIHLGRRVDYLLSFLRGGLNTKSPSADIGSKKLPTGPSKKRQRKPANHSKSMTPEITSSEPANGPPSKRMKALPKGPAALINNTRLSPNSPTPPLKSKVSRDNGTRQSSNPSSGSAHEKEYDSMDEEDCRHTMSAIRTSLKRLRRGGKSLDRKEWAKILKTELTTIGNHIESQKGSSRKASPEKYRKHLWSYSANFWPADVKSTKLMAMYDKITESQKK

Sequence of Protein translocase subunit SecA (Escherichia coli (strain K12)) (P10408 whole entry): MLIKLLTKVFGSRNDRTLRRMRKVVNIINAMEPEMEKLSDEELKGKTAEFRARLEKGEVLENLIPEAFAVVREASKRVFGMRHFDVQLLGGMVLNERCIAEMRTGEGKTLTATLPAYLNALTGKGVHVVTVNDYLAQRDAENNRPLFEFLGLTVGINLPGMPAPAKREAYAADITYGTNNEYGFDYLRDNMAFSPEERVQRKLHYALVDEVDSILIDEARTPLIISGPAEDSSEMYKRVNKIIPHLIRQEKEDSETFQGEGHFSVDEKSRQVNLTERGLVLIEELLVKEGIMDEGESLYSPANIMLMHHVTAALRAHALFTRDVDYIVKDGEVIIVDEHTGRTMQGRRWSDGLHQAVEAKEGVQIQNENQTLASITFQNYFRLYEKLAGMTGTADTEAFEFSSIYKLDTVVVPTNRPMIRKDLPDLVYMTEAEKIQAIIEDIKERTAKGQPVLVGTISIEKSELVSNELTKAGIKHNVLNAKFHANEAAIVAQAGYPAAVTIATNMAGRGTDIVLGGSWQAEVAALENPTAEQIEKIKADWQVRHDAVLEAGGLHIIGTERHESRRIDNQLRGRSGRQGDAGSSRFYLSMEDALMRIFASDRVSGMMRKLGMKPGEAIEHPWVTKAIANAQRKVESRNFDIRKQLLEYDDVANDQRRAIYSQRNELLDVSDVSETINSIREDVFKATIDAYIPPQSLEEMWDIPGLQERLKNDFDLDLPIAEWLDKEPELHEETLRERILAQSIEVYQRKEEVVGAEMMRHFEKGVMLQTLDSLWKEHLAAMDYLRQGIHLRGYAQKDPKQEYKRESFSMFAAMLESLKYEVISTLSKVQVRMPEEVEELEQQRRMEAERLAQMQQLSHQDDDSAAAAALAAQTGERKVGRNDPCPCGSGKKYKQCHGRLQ

SMILES | Percent Effect [1] | Percent Effect [2] | Percent Effect [3] | Percent Effect [4] | Percent Effect (Trypanosoma cruzi) | Percent Effect [5] | Percent Effect [6] | Percent Effect (Homo sapiens) | Percent Effect [7] | Percent Effect [8] | Percent Effect [9]
Cn1nnc2c1C(COCc1ccccn1)CN(C(=O)c1cccs1)C2 (stereo not drawn) | 3.29% | 16.4% | -9.82% | 5.59% | 1.59% | -7.19% | 13.6% | 36.4% | 6.25% | 23.5% | -1.99%
CCn1nnc2c1C(COC)CN(C(=O)COc1ccccc1)C2 (stereo not drawn) | -3.61% | 0% | -1.01% | -0.576% | -2.73% | 0% | 10.4% | -3.63% | 5.94% | 3.66% | 9.82%
CN(Cc1cccc(Cl)c1)S(=O)(=O)N1CCOCC1 | -3.38% | 10.5% | 6.62% | -2.67% | 4.58% | -5.92% | 23.9% | -6.09% | 1.06% | 15.6% | -2.59%
CSc1cccc(CN(C)C(=O)C2CC(=O)N(CCN(C)C)C2)c1 (stereo not drawn) | 0.893% | 10.7% | -12.1% | 4.56% | 4.38% | 18.2% | 18.1% | 29.9% | 8.2% | 16.1% | -0.611%
Cn1cc(-c2csc(N3CCN(C(=O)OC(C)(C)C)CC3)n2)cn1 | -0.688% | 4.17% | -13.6% | 7.74% | 1.85% | 30.5% | 8.42% | 57.3% | 10.5% | 12.8% | -1.57%
CC(NCc1ccc(Cl)o1)c1nnc2n1CCCC2 (stereo not drawn) | -1.28% | 13.5% | 2.81% | 2.02% | 0.195% | 11.2% | 15% | 24.2% | 6.93% | 18.3% | 1.09%
Cc1nn(CC(=O)N2CCCCC2Cn2cccn2)c(C)c1Cl (stereo not drawn) | -2.25% | 2.7% | 0.616% | -1.03% | -4.3% | 2.92% | 14.4% | 7.18% | 1.98% | 13.4% | -2.37%
Cc1cc(CN2CCN(C(=O)Nc3cccnc3)CC2)on1 | -2.38% | 15.8% | -3.05% | 8.98% | -2.63% | 4.6% | 4.51% | -11.1% | 6.37% | 17.1% | -2.69%

— ChEMBL document CHEMBL3988442, “University of Dundee, Small-Polar-MMV Screening Library” (2021)
